From PubChem
NALP1 inh – NALP1 inhibition | S. cerevisiae NALP1/ASC/caspase-1 growth, X-gal OD620, 72 h | inhibition, % at 10 µM | 0.61% of 280,000 active; in the data active = inhibition mostly above about 24%, no sharp cut-off; inactive = mostly below about 32%
NALP3 yeast inh – blocks the NALP3 inflammasome reconstituted in yeast; Yeast reconstituted NLRP3/ASC/caspase-1, beta-gal luminescence, 24 h; inhibition, % at 10 µM; 0.39% of 330,000 active; AID 2825;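 active = inhibition of 50% or more; inactive = inhibition below 50%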;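 note: plate controls were induced DMSO wells for no effect and uninduced yeast grown without galactose for full effect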
CHT allo act – allosterically activates the human high affinity choline transporter | Q9GZV3 | CHT-expressing cells, membrane potential dye, choline EC20; active compounds read high; LV-AA mutant CHT in HEK293 cells | B-score at 10 µM | 0.49% of 310,000 active;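 active = initial fluorescence not abnormally high and integrated response B-score, plate-corrected, over 3 SD above library mean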
Target sequence (Q9GZV3 whole entry, looked up): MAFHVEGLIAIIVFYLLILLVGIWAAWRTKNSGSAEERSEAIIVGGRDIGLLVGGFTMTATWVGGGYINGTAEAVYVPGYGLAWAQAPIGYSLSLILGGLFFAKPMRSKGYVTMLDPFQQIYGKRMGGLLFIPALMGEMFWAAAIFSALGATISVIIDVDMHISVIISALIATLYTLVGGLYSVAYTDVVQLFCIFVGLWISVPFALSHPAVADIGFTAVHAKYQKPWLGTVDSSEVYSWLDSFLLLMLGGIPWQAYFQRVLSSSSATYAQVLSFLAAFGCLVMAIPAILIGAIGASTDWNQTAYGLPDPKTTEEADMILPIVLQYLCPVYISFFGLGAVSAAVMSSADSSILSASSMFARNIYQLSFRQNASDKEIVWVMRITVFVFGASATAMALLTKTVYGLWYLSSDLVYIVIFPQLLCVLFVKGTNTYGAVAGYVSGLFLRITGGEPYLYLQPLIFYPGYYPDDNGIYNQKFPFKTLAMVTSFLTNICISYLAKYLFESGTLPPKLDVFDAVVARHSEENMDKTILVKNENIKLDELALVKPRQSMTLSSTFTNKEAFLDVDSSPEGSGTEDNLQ
CHT block – inhibitors of human choline transporter CHT; CHT-expressing cells, membrane potential dye, choline response; active compounds read low; Q9GZV3; B-score at 10 µM; 0.86% of 310,000 active;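 active = B-score over 3 SD under the library average, and starting fluorescence ratio not unusually high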;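 note: choline stimulus applied at its EC90 after an EC20 pre-addition; B-score computed on integrated fluorescence ratio after choline addition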
Bfl-1 A1 inh – inhibitors of the anti-apoptotic protein A1, read as caspase activation; caspase activation, % (concentration not given with the values); MEF A1-2A-BIM cells, Caspase-Glo 3/7 luminescence, 3 h; percent of clofoctol response, vehicle zero; 0.066% of 330,000 active;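 active = over half of replicate activation scores above 10%, or exactly half above 10 with the replicate mean above 10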
Mot1-301 SUMO – blocks SUMOylation pathway, rescuing yeast Mot1-301 growth | AID 2716 | S. cerevisiae Mot1-301 growth rescue, ATP luminescence, 38.5C; percent above DMSO median, 100 means doubled | growth rescue, % at 18.8 µM | 1% of 320,000 active;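 active = every valid replicate shows activation above 250% relative to neutral control wells; inactive = the rest, any valid replicate at or below 250%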;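 note: OY570 slx delta 5 strain wells were the positive control but not used for scaling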
Active calls of the source: *; i = inactive; ? = inconclusive; · = no result given; + = active, no number; ! = a repeat was not active. Only some compounds are listed: those with a hit (about 3% of all), similar ones and a draw of the others.

SMILES	NALP1 inh	NALP3 yeast inh	CHT allo act	CHT block	Bfl-1 A1 inh	Mot1-301 SUMO
O=C(COC(=O)/C=C/c1cccc(Cl)c1Cl)Nc1ccc2[nH]c(=O)[nH]c2c1	·	4.4	·	·	15.6*	12.2
COc1ccccc1CNC(=O)c1cc2ccccc2oc1=O	28.0*	6.7	i	i	1.2	-2.8
COc1ccc(CN2CC(=O)N(c3ccc(C)cc3C)C2=S)cc1OC	1.6	6.3	i	i	0.0	-10.0
O=C(Cn1cccc1C(=O)c1ccccc1)NCCc1ccc(Cl)cc1	25.7	9.1	i	i	0.9	313.9*
CC1CCc2c(C(=O)OCC(=O)Nc3cccc(S(=O)(=O)N4CCCCCC4)c3)csc2C1 (centres undefined)	7.9	18.0	i	i	-0.1	-1.7
Cc1ccc(CSc2ncnc3c2cnn3-c2ccccc2)cc1	24.5	-26.6	i	i	3.1	-13.9
CCC(C)(C)C1CCc2c(sc(NC(=O)c3ccccc3C(=O)O)c2C#N)C1 (centres undefined)	19.2	-3.8	i	-7.71*	1.7	200.2
CNC(=S)N(CCc1c(C)[nH]c2ccc(F)cc12)Cc1cccnc1	7.1	-1.1	i	i	0.4	354.3*
O=C(O)CN1CCc2ccccc2C1	31.8*	-16.3	i	i	0.3	7.0
Cc1ccccc1-c1nn(-c2ccc(F)cc2F)cc1CNCCCO	19.8*	12.8	i	i	0.6	-4.6
CCc1ccc(OCC(=O)Nc2nnc(C3CCCC3)s2)cc1	6.8	17.3	i	i	-0.4	-8.7
CC(OC(=O)CNC(=O)C12CC3CC(CC(C3)C1)C2)C(=O)Nc1ncc(Cl)cc1Cl (centres undefined)	40.3*	-5.8	i	i	-0.5	-0.6
CCC(=O)N(CCC(c1ccccc1)c1ccco1)Cc1cccs1 (centres undefined)	-8.4	-6.7	9.51*	i	0.1	2.8
CCOC(=O)c1cnc2c(N=Nc3ccccc3)c(N)nn2c1N	3.7	2.7	i	i	-6.2	-6.6
COc1ccc(NC(=O)CC2Sc3ncnn3C2=O)cc1 (centres undefined)	94.8*	10.8	i	i	0.7	-20.6
O=C(CC1NCCNC1=O)Nc1ccc([N+](=O)[O-])cc1 (centres undefined)	32.5*	14.9	i	i	-0.9	189.4
CC(C)C(C(=O)Nc1nccs1)N1C(=O)c2ccccc2C1=O (centres undefined)	28.5*	11.8	i	i	0.8	58.7
O=[N+]([O-])c1ccc(O)c(-c2cc(C(F)(F)F)nc(-c3ccccc3)n2)c1	10.6	24.8	i	i	0.8	-10.1
COc1cccc(CNC(=O)C(=O)NCC2OCCCN2S(=O)(=O)c2cc(C)ccc2C)c1 (centres undefined)	6.6	-6.6	i	i	1.8	-2.9
CC(C)C(=O)Nc1ccc(N2CCCC2)c(Cl)c1	2.8	17.6	i	i	0.5	496.9*
NCCS	47.0*	45.3	i	i	-0.1	-5.7
COc1ccc(C2=Nn3c(nnc3-c3ccccc3)SC2)cc1OC	5.9	3.4	i	i	-0.1	209.2
O=c1nc2ccc(Cl)cn2c2ccc(S(=O)(=O)N3CCCCC3)cc12	-28.4	-4.3	i	i	0.9	-21.6
CCCCCCSc1ccc([C@@H]2[C@@H]3C(=O)N(C)C(=O)[C@@H]3[C@]3(C(=O)OC)CCCCN23)cc1	·	2.7	·	·	-0.9	-4.9
CCN1C(=O)[C@H]2[C@@H](c3ccc(-c4ccc(OC)cc4)cc3)N3CCCC[C@@]3(C(=O)OC)[C@H]2C1=O	·	4.6	i	i	1.1	787.8*
SMILES	NALP1 inh	NALP3 yeast inh	CHT allo act	CHT block	Bfl-1 A1 inh	Mot1-301 SUMO
O=C(Nc1ccc([N+](=O)[O-])cc1)C(Cc1ccccc1)N1C(=O)c2cccc3cccc(c23)C1=O (centres undefined)	-25.7	14.6	i	i	5.5*	-7.4
O=C(COC(=O)/C=C/c1cccc(Cl)c1)Nc1ccc2[nH]c(=O)[nH]c2c1	·	13.8	i	i	-0.1	-7.6
CCOC(=O)/C(C#N)=C1\SS/C(=C(/C#N)C(=O)OCC)S1	79.5*	16.7	i	-5.49*	-0.2	34.6
OCC1CCCN(Cc2ccc(-c3ccccc3)cc2)C1 (centres undefined)	34.1*	20.5	i	i	0.5	70.4
O=C(Cc1csc(-c2ccccc2)n1)NCC(=O)Nc1ccc(F)c(F)c1F	·	18.6	·	·	0.3	-1.6
Cc1ccc(C2(c3ccc(C)cc3)CC2C(=O)Nc2ccc([N+](=O)[O-])cc2O)cc1 (centres undefined)	2.7	8.1	i	i	26.7*	-8.2
COC(=O)C1CCN(C(=O)C2CCN(C(=O)[C@@H](NS(=O)(=O)c3ccc(C)cc3)C(C)C)CC2)CC1	17.2	2.5	i	i	-0.4	-19.0
O=c1[nH]c2cccnc2n1Cc1ccccc1	41.2*	7.4	i	i	0.6	·
CCOc1ccc(CCNC(=O)CSc2n[nH]c(N)n2)cc1OCC	-6.4	5.8	i	i	2.1	356.9*
Cc1ccc(C)c(N2CCN(C(=O)C3CCCN(c4ncnc5c4nc4n5CCCCC4)C3)CC2)c1 (centres undefined)	7.3	21.6	i	-7.44*	-2.0	-3.4
Cc1cc2nc(-c3ccc(SCC(=O)N4CCc5ccccc54)nc3)[nH]c2cc1C	23.7*	-13.9	i	i	-1.6	189.8
CCOCCn1c(CC)nc2ccccc21	-1.1	-7.7	i	i	0.0	-2.0
OCc1cc(C(O)CNCCCCCCOCCCCc2ccccc2)ccc1O (centres undefined)	18.4	24.2	i	-5.78*!	-0.1	-3.3
CCOc1ccc(C(C)(C)C)cc1S(=O)(=O)n1nc(C)cc1C	-0.5	31.4	i	i	0.1	55.7
COc1ccc(N2CCN(CC(=O)c3ccccc3)CC2)cc1	21.4	14.3	i	i	-0.6	3.0
Cc1ccc2nc(-c3ccncc3)cc(-c3ccccc3)c2c1	34.4*	12.8	i	i	0.2	7.0
Clc1ccc(Nc2ccc(NCc3ccccc3)nn2)cc1	71.8*	35.4	i	i	1.1	28.3
COc1ccccc1CNC(=O)COc1ccccc1C	14.9	35.9	i	i	0.5	7.5
CC(=O)Nc1ccccc1C(=O)C(=O)Nc1ccc(C)c(C)c1	26.1	6.4	i	i	0.5	5.2
COc1ccc(NC(=O)CCCN2C(=O)C(c3ccccc3)Oc3cccnc32)c(OC)c1 (centres undefined)	12.4	8.8	i	i	0.3	339.0*
Cc1c(Cc2ccccc2)c(=O)oc2c(C)c(OCc3nn[nH]n3)ccc12	12.2	14.1	i	i	?	57.5
